Test results reported in PubChem BioAssay AID2275 (Broad Institute, 2010).
The campaign covered roughly 30,000 compounds. About 190 (0.63%) were called active. No stated cut-off is given here; in the data, active means viability loss activity score above about 50%; inconclusive means no clear call, values can overlap the other calls; inactive means below about 35%. The entries come from a sample that favours actives as a whole.

Test: BJeLR cell viability loss, primary screen, luminescence, CellTiterGlo ATP (AID 2275);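 further: higher score means fewer live cells and less ATP luminescence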
Settings: BJeLR fibroblasts viability, 48 h, hits give high values, HRASV12, hTERT and SV40 LT/ST transformed, concentration not given here

| SMILES | viability loss activity score |
| --- | --- |
| Cc1c(C(=O)OC2CCCC2)[nH]c2c1C(=O)CCC2 | -0.399% (inactive) |
| COC(=O)c1ccccc1Oc1c(F)c(F)nc(N2CCOCC2)c1F | 2.06% (inactive) |
| COc1cc(OC)c(N(C)C(=O)c2ccc3c(=O)n4c(nc3c2)CCCCC4)cc1Cl | 4.36% (inactive) |
| CCOC(=O)C1CCN(C(=O)CN2C(=O)c3ccccc3C2=O)CC1 | -3.08% (inactive) |
| COC(=O)C1=C(N)Oc2cc(C)oc(=O)c2C1c1cccnc1 (stereo unspecified) | -1.16% (inactive) |
| Cc1ccc(S(=O)(=O)N(CC(=O)NC2CC2)C2CCCCC2)cc1 | 5.79% (inactive) |
| O=C(NCCc1ccccc1)c1nnc(Cc2ccc(F)cc2)o1 | -0.807% (inactive) |
| COc1cc2c(C(=O)N3CCN(c4ccccc4)CC3)cn(CC(C)C)c(=O)c2cc1OC | -11.1% (inactive) |
| CN(Cc1ccccc1)C(=O)c1cc(-c2ccc(Cl)cc2)on1 | 3.08% (inactive) |
| Cc1ccc(S(=O)(=O)N(C)C[C@@H]2Oc3c(NC(=O)NC(C)C)cccc3C(=O)N([C@H](C)CO)C[C@H]2C)cc1 | 0.297% (inactive) |
| CC(C)(C)C1=CC(=Nc2ccccc2N)C=C(C(C)(C)C)C1O (stereo unspecified) | -0.524% (inactive) |
| O=C(c1ccccc1)c1cnn(-c2ccc(Cl)cc2)n1 | 14.6% (inactive) |
| COc1cc(S(=O)(=O)N2CCCCCCC2)ccc1-n1cnnn1 | -2.51% (inactive) |
| Cc1nnn(C23CC4CC(CC(CC(=O)Nc5ccc(Cl)cc5)(C4)C2)C3)n1 | -2.2% (inactive) |
| C=CCC(c1cc(Cl)ccc1N)S(=O)(=O)c1ccc(C)cc1 (stereo unspecified) | 0.759% (inactive) |
| N#Cc1c(-c2ccccc2)c(-c2ccccc2)nn(CC(=O)NN)c1=O | 26.9% (inactive) |
| Cc1ccc(-n2cc(-c3ccccc3)c3c(NN4CCOCC4)ncnc32)cc1Cl | 0.765% (inactive) |
| CCc1ccc(/C=C2\Cc3ccccc3C2=O)cc1 | 4.71% (inactive) |
| C=CCn1c(SCc2ccc(C(=O)O)cc2)nnc1-c1cccc(OC)c1 | -6.6% (inactive) |
| CCC(NCC(O)Cn1c2ccccc2c2ccccc21)C(=O)O (stereo unspecified) | -1.06% (inactive) |
| Cc1ccccc1C(=O)Nc1ccc(NC(=O)c2ccc(C(C)(C)C)cc2)cc1 | -4.36% (inactive) |
| CN1c2ccccc2C(C)(C)C12Cc1cc(NS(=O)(=O)c3ccc(Cl)cc3)ccc1O2 (stereo unspecified) | 0.312% (inactive) |

| SMILES | viability loss activity score |
| --- | --- |
| COc1ccc(S(=O)(=O)NCCN2CCOCC2)cc1-c1nnc2c3ccccc3c(C)nn12 | 13.3% (inactive) |
| CC(=O)Oc1ccc(N(C(C)=O)S(=O)(=O)c2ccc(Cl)cc2)cc1 | -1.22% (inactive) |
| Cc1cc(C)c2c(c1)CC(C)(C)c1[nH]c(-c3ccccc3)nc1-2 | -0.635% (inactive) |
| CCCn1cc(SCC(=O)N2CCc3ccccc32)c2ccccc21 | 1.29% (inactive) |
| COc1ccc(CN(C)C[C@H]2Oc3c(NC(=O)C4CCCCC4)cccc3C(=O)N([C@@H](C)CO)C[C@@H]2C)cc1 | 0.512% (inactive) |
| CC(C)c1ccc(NC(=O)c2ccc(NS(=O)(=O)c3cccs3)cc2)cc1 | 11.3% (inactive) |
| CCOC(=O)c1cccc(NC(=O)CCOc2ccccc2)c1 | 2.1% (inactive) |
| C=CC[C@H]1Cc2ccccc2[C@H](CC=C)N1 | 5.12% (inactive) |
| C=CCNC(=O)/C=C/c1ccc(C(C)C)cc1 | -1.64% (inactive) |
| Cc1ccc(NC(=S)Nc2ccc(C)cc2)cc1 | 2.21% (inactive) |
| NNC(=O)CN1C(c2ccc(Cl)cc2)=Nc2ccc(Cl)cc2C1c1ccccc1 (stereo unspecified) | 4.53% (inactive) |
| O=C(NCCCN1CCCC1)c1cc(-c2ccncc2)nc2ccccc12 | 3.5% (inactive) |
| C[C@@H]1CN([C@H](C)CO)C(=O)c2cccc(NS(=O)(=O)c3ccc(F)cc3)c2O[C@@H]1CN(C)C(=O)Nc1ccc(F)cc1 | 3.97% (inactive) |
| CC(=O)N(c1nc(-c2cc3ccccc3oc2=O)cs1)c1cccc(C)c1C | 5.58% (inactive) |
| CCCC(=O)N1CCC(c2c[nH]c3ccccc23)(c2c[nH]c3ccccc23)CC1 | 5.31% (inactive) |
| COc1ccc(NC(=O)Nc2cccc3c2O[C@@H](CN(C)C(=O)NC(C)C)[C@H](C)CN([C@H](C)CO)C3=O)cc1 | -0.272% (inactive) |
| CN(C)c1ccc(C2CC(c3ccc(Br)cc3)=NN2S(C)(=O)=O)cc1 (stereo unspecified) | 6.95% (inactive) |
| O=C(Nn1cnc2ccccc2c1=O)c1ccccc1 | 3.68% (inactive) |
| CCCCS(=O)CSc1nc(-c2ccc(OC)cc2)cc(-c2ccccc2)c1C#N (stereo unspecified) | -8.8% (inactive) |
| CCC1=Nc2cc(C(=O)NCCCN3CCOCC3)ccc2Sc2ccc(Br)cc21 | 7.81% (inactive) |
| Cc1noc(C)c1NC(=O)Nc1ccc2c(c1)C(=O)N([C@H](C)CO)C[C@H](C)[C@H](CN(C)Cc1ccc(-c3ccccc3)cc1)O2 | -1.86% (inactive) |
| CCOC(=O)c1cc2c(C)n(-c3ccccc3)c(C)c2cc(C(=O)OCC)c1=O | -1.14% (inactive) |

| SMILES | viability loss activity score |
| --- | --- |
| C[C@@H]1CN([C@H](C)CO)C(=O)c2cc(NS(C)(=O)=O)ccc2O[C@H]1CN(C)C(=O)Nc1cccc2ccccc12 | -0.115% (inactive) |
| CC(=O)NC(c1ccccc1)c1ccc2cccnc2c1O (stereo unspecified) | 76.4% (active) |
| CC(=O)OCCn1c(=O)c2ccccc2c2ccccc2c1=O | 0.959% (inactive) |
| COC(Cn1c(SCC(=O)c2cccc(C(F)(F)F)c2)nnc1-c1ccc(Cl)cc1)OC | 2.18% (inactive) |
| Cc1cccc[n+]1C/C=C\c1ccccc1 | 13.2% (inactive) |
| Nn1c(C(=O)N2CCCC2)nc2ccccc2c1=O | -0.611% (inactive) |
| COc1cc2c(c(OC)c1)C(c1ccccc1OC)CC(=O)N2 (stereo unspecified) | 0.526% (inactive) |
| COc1ccc(/C=C/C(=O)O[C@@H]2[C@@H](OC(=O)/C=C/c3ccc(OC)cc3)[C@H](C)O[C@@H](O[C@H]3[C@@H]4C=CO[C@@H](O[C@@H]5O[C@H](CO)[C@@H](O)[C@H](O)[C@H]5O)[C@@H]4[C@@]4(CO)O[C@@H]34)[C@@H]2OC(C)=O)cc1 | -3.51% (inactive) |
| CCOc1cc(-c2cc(C)c3c(ccc4ccccc43)n2)ccc1O | -1.76% (inactive) |
| CC(C)(C)c1nc(=S)[nH][nH]1 | -5.55% (inactive) |
| OC(CN1CCN(C2c3ccccc3-c3ccccc32)CC1)c1ccccc1 (stereo unspecified) | 0.265% (inactive) |
| CCOC(=O)c1c(NC(=S)Nc2ccc(OC)cc2)sc2c1CC(C(C)C)OC2 (stereo unspecified) | 3.67% (inactive) |
| COc1ccc(-c2nn(-c3ccc(C)c(Cl)c3)c3c2cnc2ccc(F)cc23)cc1OC | -4.15% (inactive) |
| CC1(C)CC[C@]2(C(=O)O)CC[C@]3(C)C(=CCC4[C@@]5(C)CC[C@H](OC6O[C@H](CO)[C@@H](O)[C@H](O[C@@H]7O[C@H](CO)[C@@H](O)[C@H](O)[C@H]7O)[C@H]6O)C(C)(C)C5CC[C@]43C)[C@@H]2C1 (stereo partly specified) | 17.9% (inactive) |
| Cc1ccc2c(c1)N(CCC(=O)NC1CCC(C)CC1)C(=O)CO2 (stereo unspecified) | -1.39% (inactive) |
| O=C(CCc1nc2sc3c(c2c(=O)[nH]1)CCCC3)NC1CCCC1 | 1.97% (inactive) |
| O=C(O)C1=NN(c2ccccc2)C(=O)/C1=C/c1cccs1 | 5.24% (inactive) |
| COc1ccc(S(=O)(=O)N(C)C[C@H]2Oc3ccc(N(C)C)cc3C(=O)N([C@@H](C)CO)C[C@@H]2C)cc1 | 0.729% (inactive) |
| O=C(Oc1ccc(Br)cc1)c1ccco1 | -1.65% (inactive) |
| CCCCN(Cc1ccccc1)S(=O)(=O)c1ccc2c(c1)oc(=O)n2CC(=O)OCC | -1.44% (inactive) |
| CCc1ccc(NC(=O)c2sc3[nH]c(=O)c(C(=O)O)cc3c2N)cc1 | -3.87% (inactive) |
| CC1CCCCN1C(=O)CSc1nc(-c2ccccc2)cc(C(F)(F)F)n1 (stereo unspecified) | -1.5% (inactive) |

| SMILES | viability loss activity score |
| --- | --- |
| CCC1CCCCN1C(=O)c1ccc(F)cc1 (stereo unspecified) | 5.08% (inactive) |
| COc1ccc(NS(=O)(=O)c2ccc3c(c2)OCC(=O)N3)cc1 | 3.85% (inactive) |
| Cc1ccc(N2C(=O)c3oc4cc(C)c(C)cc4c(=O)c3C2c2ccc(O)cc2)nc1 (stereo unspecified) | -1.21% (inactive) |
| CCOC(=O)c1cc(-c2ccc(C)cc2)n(CC(=O)NCC2CCCO2)c1C (stereo unspecified) | -1.7% (inactive) |
| COc1ccc(S(=O)(=O)Nc2cccc3c2O[C@@H](CN(C)Cc2ccc(-c4ccccc4)cc2)[C@H](C)CN([C@H](C)CO)C3=O)cc1 | 1.26% (inactive) |
| O=C(O)c1ccc(CNCCc2ccccc2)s1 | 0.164% (inactive) |
| Cc1ccc2nc(-c3ccc(NC(=O)C4CCC4)cc3)sc2c1 | -1.59% (inactive) |
| CCOC(=O)c1c(C)n(C)c2ccccc12 | 1.79% (inactive) |
| CCCCN(C)S(=O)(=O)c1ccc2c(c1)oc(=O)n2C | -1.52% (inactive) |
| CC1=C(C(=O)OCc2ccccc2)OC(N)=C(C#N)C1c1ccc(F)cc1 (stereo unspecified) | 1.52% (inactive) |
| CS(=O)(=O)c1sc(C(=O)Nc2ccccc2Cl)c2c1C=CCC2 | -1.24% (inactive) |
| O=C(CSc1ccccn1)NCc1ccccc1 | -3.11% (inactive) |
| C[C@@H]1CN([C@@H](C)CO)C(=O)c2cccc(NC(=O)Nc3ccc(C(F)(F)F)cc3)c2O[C@@H]1CN(C)S(=O)(=O)c1ccc(F)cc1 | -0.826% (inactive) |
| COCc1cc(C)nc2sc(C(N)=O)c(N)c12 | 6.31% (inactive) |
| O=C(Nc1ccncc1)c1cccc(COc2ccc3ccccc3c2)c1 | 12.1% (inactive) |
| C=C1SC(Nc2ccc(C)cc2)=NC1(C)C | 0.0102% (inactive) |
| CC[C@]1(O)C[C@@H]2CN(CCc3c([nH]c4ccccc34)[C@@](C(=O)OC)(c3cc4c(cc3OC)N(C)[C@H]3[C@@](O)(C(=O)OC)[C@H](OC(C)=O)[C@]5(CC)C=CCN6CC[C@]43[C@@H]65)C2)C1 | 64.7% (active) |
| Cc1ccc(S(=O)(=O)N2CCCC2)cc1-c1nnc2c3ccccc3c(C)nn12 | 2.21% (inactive) |
| Cc1ccc(CCNC(=O)C2(NS(=O)(=O)c3cccc4cccnc34)CCCCC2)cc1 | 2.11% (inactive) |
| O=C(Nc1cccnc1)c1cc2c(s1)-c1ccccc1CC2 | 2.6% (inactive) |
